The list is not random: actives were taken first. Their share in the collection is about 5.3%.
15-hLO-2 inh: blocks human 15-lipoxygenase 2 activity; purified 15hLO-2, xylenol orange hydroperoxide absorbance; Potency, µM (doses to about 57.1 µM), without a hit: top-dose activity change, negative = inhibition, most hits filed as inhibitors; 110,000 tested, 0.56% active; also: potency is read from the fitted curve at half-maximal effect; nearly all actives have a fitted effect of over 60% in size
Target sequence (O15296 whole entry, looked up): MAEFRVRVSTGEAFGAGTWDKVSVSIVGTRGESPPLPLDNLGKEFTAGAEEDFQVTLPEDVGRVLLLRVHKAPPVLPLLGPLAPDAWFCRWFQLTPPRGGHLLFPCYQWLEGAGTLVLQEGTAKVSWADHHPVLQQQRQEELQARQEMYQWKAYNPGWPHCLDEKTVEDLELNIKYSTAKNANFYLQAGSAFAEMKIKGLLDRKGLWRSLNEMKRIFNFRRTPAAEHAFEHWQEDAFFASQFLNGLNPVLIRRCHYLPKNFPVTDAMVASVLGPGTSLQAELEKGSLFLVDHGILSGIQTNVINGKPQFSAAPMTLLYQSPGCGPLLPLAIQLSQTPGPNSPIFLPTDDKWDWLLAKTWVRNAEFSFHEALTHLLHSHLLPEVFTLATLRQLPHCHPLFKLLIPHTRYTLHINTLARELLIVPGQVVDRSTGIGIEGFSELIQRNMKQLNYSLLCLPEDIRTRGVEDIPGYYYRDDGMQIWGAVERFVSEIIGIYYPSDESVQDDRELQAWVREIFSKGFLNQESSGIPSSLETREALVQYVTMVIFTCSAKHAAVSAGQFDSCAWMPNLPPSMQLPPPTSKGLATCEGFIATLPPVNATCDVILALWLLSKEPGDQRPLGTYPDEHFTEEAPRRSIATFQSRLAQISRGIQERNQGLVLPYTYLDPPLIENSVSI
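Purified human 15hLO-2 (50 nM final) preincubated with compounds 15 min at room temperature in 25 mM Hepes pH 7.5, 0.01% Triton X-100, then 45 uM arachidonic acid added for 90 min; hydroperoxide detected via ferrous/xylenol orange, 573/405 nm absorbance ratio.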
PNC assembly inh: inhibitors of perinucleolar compartment assembly; activity change (PNC), negative = inhibition, % at 10 µM; PC3M PTB-GFP, PNC prevalence imaging, 16 h; hits give low values; 140,000 tested, 3.1% active;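 active = readout at or below -70, meaning at least 70% loss of cells showing the perinucleolar compartment, a nuclear body marking cancer cells; inconclusive = readout between -30 and a set limit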;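 also: plate controls were DMSO wells for no effect and camptothecin positive control wells for full effect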
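Read-out is percentage of cells bearing a perinucleolar compartment, from automated 20x imaging of fixed, Hoechst-stained PC3M PTB-GFP cells. Cells were seeded 4 h, then exposed 16 h to compound (23 nl of library stock) in duplicate plates.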
HPGD inh: blocks human HPGD enzyme activity; Potency, µM, for the others: top-dose activity change, negative = inhibition, actives largely listed as inhibitors; 150,000 tested, 4.3% active; purified HPGD, NADH fluorescence kinetic, PGE2 substrate; P15428; active = well fitted inhibition curve with a large enough effect, not every such curve was filed as active; inconclusive = small, poorly fitted or top-dose-only effect, or another doubt; inactive = no such curve, though single readings can be large or run the other way; also: potency is read from the fitted curve at half-maximal effect
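20 nM HPGD preincubated 15 min at room temperature with compound in 50 mM Tris-HCl pH 8, 0.01% Tween 20. Started with 1 mM NAD+ and 30 uM prostaglandin E2; NADH fluorescence (360/450 nm) read 5 times over 30-s intervals, last minus first.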
IMPase Li cell: IMPase inhibition in cells with lithium potentiation | Potency, µM (series often up to 59.4 µM), for the others: top-dose activity, negative = IMPase inhibition, most hits filed as inhibitors | CHO-M1 cells, IP1 TR-FRET (IP-One), carbachol + lithium | 210,000 tested, 0.35% active;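 also: IP1 builds up when IMPase is blocked and the TR-FRET signal falls; potency is read from the fitted curve at half-maximal effect; plate controls were basal vehicle for no effect and high inhibitor control for full effect; nearly all actives have a fitted effect of over 50% in size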
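Concentration–response in CHO-M1 cells, lithium-potentiated; 30 min at 37C. IP1 detected by competitive TR-FRET after 10 min lysis at RT. Hill-fitted AC50.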
12-hLO inh: 12-hLO (ALOX12) enzyme inhibition; P18054; purified 12-hLO, xylenol orange hydroperoxide absorbance; Potency, µM (doses to about 57.1 µM), without a hit: top-dose activity change, negative = inhibition, usual class: inhibitors; 150,000 tested, 0.12% active; AID 1452; also: potency is read from the fitted curve at half-maximal effect; nearly all actives have a fitted effect of over 55% in size
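Hydroperoxide formation by human 12-lipoxygenase from 40 uM arachidonic acid was followed colorimetrically via ferric-xylenol orange complex, using the 573/405 nm absorbance ratio. Enzyme concentration was 150 nM, with 30 min reaction at room temperature.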
IMPase inh: cell-permeable inhibitors of inositol monophosphatase (IMPase); CHO-M1 cells, IP1 accumulation, HTRF TR-FRET ratio; inhibition (IP1 accumulation), % at 46.1 µM; P97697; 120,000 tested, under 10 active; active = well fitted curve in the direction sought with a large enough effect in the signal ratio, not every such curve was filed as active; inconclusive = small, poorly fitted or top-dose-only effect, or a change in a side signal; inactive = no such curve, though single readings can be large or run the other way; the % refers to the signal ratio;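 also: cells stimulated with carbachol in lithium chloride buffer; plate controls were DMSO basal wells for no effect and reference inhibitor wells for full effect; higher means more IMPase inhibition seen as more IP1 and lower FRET ratio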
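CHO-M1, 2000 cells/well, cultured 16–30 h; cpd up to 46 uM; carbachol (50 uM solution, stimulation buffer w/ 50 mM LiCl, pH 7.4), 30 min 37C; IP-One TR-FRET, 10 min RT; Ex 320/Em 665, 620; Hill-fit AC50.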
The depositor's hits bear a star; ? = inconclusive; / = no result shown; [ ] = remark or other dose. Unless noted, calls follow the shape of the dose curve; as a rule, active = well fitted curve in the direction sought with a large enough effect; inconclusive = small, poorly fitted or top-dose-only effect, or another doubt; inactive = no such curve, though single readings can be large; an effect the other way counts as inactive or inconclusive. Unless noted, % is scaled to controls: 0 for no effect and ±100 for the full control effect.

SMILES	15-hLO-2 inh	PNC assembly inh	HPGD inh	IMPase Li cell	12-hLO inh	IMPase inh
CCc1nc(SCc2ccccn2)[nH]c(=O)c1C	/	/	/	5%	/	/
Cc1cccc(NC(=O)c2c(N)sc3c2CCC(C)C3)c1 (stereo not drawn)	/	/	/	/	/	3
COc1ccccc1S(=O)(=O)CC(O)COc1ccc(F)cc1Cl (stereo not drawn)	/	/	/	4%	/	/
Nc1ccc(O)c(C(=O)O)c1	12%	/	11µM*	0%	-10%	20[20.6 µM]
CCOc1ccc2[nH]c(=O)c(CN(CCO)Cc3nnnn3CCc3ccccc3)cc2c1	-5%	-85*	-18%	7%[38.3 µM]	-8%	-3
CCc1nn2c(NCCOC)cc(C)nc2c1-c1ccc(F)cc1	/	/	/	9%	/	/
CCOc1ccc(C(=O)N/N=C/c2cc(Cl)ccc2[N+](=O)[O-])cc1	/	7	22µM*	2%	-5%	/
Cc1ccc(/C=C/C(=O)O)cc1S(=O)(=O)NCc1ccco1	/	/	/	-6%	/	/
O=C(CC(=O)c1ccncc1)c1ccccc1	-3%[11.4 µM]	/	3.5µM*	-4%	-17%[11.4 µM]	/
CCCCn1c(SCC(=O)N2CCC(C)CC2)nc2cc(S(N)(=O)=O)ccc21	5%	?	28µM*	-2%[38.3 µM]	-3%	12
O=c1cc(CSc2nnc(COc3ccccc3Cl)o2)nc2sccn12	13%	-10	18µM*	7%[38.3 µM]	-8%	1
O=C(NCCO)c1ccc(Cl)cc1	-3%[11.4 µM]	/	-3%	2%	-1%[11.4 µM]	/
CCCC(=O)C1=C(c2ccccc2)C(C#N)(C#N)C(C#N)=C1N	-29%	1	1.4µM*	11%[38.3 µM]	?	5
CCCOc1ccc([C@@H]2C3CN(C(=O)OCC)CC=C3C(C#N)=C(N)C2(C#N)C#N)cc1OC (stereo partly drawn)	-16%	-81*	-9%	-6%	2%	8
O=C(NCc1ccco1)c1ccc(C(=O)NCc2ccco2)s1	-7%	?	-12%	22%[38.3 µM]	3%	?
C#CCCCC(=O)Nc1ccccc1	10%	/	-6%	-10%	0%	/
COc1ccc2cc(-c3cc(C(=O)OCC(=O)NC4CCS(=O)(=O)C4)c4ccccc4n3)ccc2c1 (stereo not drawn)	/	3	?	-18%	0%	/
COc1ccc(Nc2nc(Nc3ccc(OC)cc3)nc(SC3=NCCS3)n2)cc1	-11%	-20	-9%	12%[38.3 µM]	-19%	5
CCOC(=O)c1sc(=S)n(-c2ccc(Cl)cc2)c1C	/	?	-9%	8%	-6%	-13[0.369 µM]
COc1ccc(/C=N/NC(=O)c2ccncc2)cc1Cn1nc([N+](=O)[O-])c(Br)c1C	/	/	/	4%	/	/
S=C(NCc1ccccn1)Nc1ccccc1	/	-17	-12%	-1%	-5%	/
CC1=C(C(=O)c2ccccc2)C(c2cn(-c3ccccc3)nc2-c2ccc(Cl)cc2)NC(=S)N1 (stereo not drawn)	7.9µM*	-17	/	/	16µM*	5
CCOC(=O)c1c(N)nn(C(=O)C(C)(C)C)c1-c1ccccc1	-2%	10	?	45%[38.3 µM]	6%	5
Cn1cccc1/C=N/n1c(-c2ccccc2)n[nH]c1=S	-13%	11	14µM*	9%[38.3 µM]	0%	-1
O=C(CCSc1ccc(Cl)cc1)NC1CCCCC1	-3%	-109*	4.5µM*	-20%[38.3 µM]	6%	6
Brc1cccc(CNCc2cccs2)c1	/	-89*	-11%	-11%	4%	/
O=C(CSc1nccn1-c1ccccc1)Nc1ccc2c(c1)OCO2	5%	-21	-18%	4%[38.3 µM]	-17%	0
O=C(Cl)c1cccc([N+](=O)[O-])c1	-9%	/	-6%	10%	-6%	/
O=C1C=CC2=C3c4cc(O)c(O)cc4C[C@@]3(O)COC2=C1	/	/	11µM*	15%	/	/
COc1ccc(C(=O)N(C)Cc2ccccc2)cc1Br	/	-18	-24%	4%	-4%	-1

Screens (PubChem)
